Data on 46 compounds can be found in article PMC4336329 (PLoS ONE, 2015).

Out of some 310,000 compounds screened, about 14,000 (4.5%) showed an effect of 50% or more. Effects have a minus sign here. Many of the other results were omitted from the sample, so strong results are more common in it than they were.
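Note: peak tail current of the secondary pulse compared with the same well before compound.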

The target of the assay is human ether-à-go-go-related gene (hERG) potassium channel (human, UniProt Q12809). The assay is described as follows: primary screen, population patch clamp on CHO cells stably expressing hERG; higher = less effect of the substance.
Sequence of human ether-à-go-go-related gene (hERG) potassium channel (Q12809 whole entry, looked up): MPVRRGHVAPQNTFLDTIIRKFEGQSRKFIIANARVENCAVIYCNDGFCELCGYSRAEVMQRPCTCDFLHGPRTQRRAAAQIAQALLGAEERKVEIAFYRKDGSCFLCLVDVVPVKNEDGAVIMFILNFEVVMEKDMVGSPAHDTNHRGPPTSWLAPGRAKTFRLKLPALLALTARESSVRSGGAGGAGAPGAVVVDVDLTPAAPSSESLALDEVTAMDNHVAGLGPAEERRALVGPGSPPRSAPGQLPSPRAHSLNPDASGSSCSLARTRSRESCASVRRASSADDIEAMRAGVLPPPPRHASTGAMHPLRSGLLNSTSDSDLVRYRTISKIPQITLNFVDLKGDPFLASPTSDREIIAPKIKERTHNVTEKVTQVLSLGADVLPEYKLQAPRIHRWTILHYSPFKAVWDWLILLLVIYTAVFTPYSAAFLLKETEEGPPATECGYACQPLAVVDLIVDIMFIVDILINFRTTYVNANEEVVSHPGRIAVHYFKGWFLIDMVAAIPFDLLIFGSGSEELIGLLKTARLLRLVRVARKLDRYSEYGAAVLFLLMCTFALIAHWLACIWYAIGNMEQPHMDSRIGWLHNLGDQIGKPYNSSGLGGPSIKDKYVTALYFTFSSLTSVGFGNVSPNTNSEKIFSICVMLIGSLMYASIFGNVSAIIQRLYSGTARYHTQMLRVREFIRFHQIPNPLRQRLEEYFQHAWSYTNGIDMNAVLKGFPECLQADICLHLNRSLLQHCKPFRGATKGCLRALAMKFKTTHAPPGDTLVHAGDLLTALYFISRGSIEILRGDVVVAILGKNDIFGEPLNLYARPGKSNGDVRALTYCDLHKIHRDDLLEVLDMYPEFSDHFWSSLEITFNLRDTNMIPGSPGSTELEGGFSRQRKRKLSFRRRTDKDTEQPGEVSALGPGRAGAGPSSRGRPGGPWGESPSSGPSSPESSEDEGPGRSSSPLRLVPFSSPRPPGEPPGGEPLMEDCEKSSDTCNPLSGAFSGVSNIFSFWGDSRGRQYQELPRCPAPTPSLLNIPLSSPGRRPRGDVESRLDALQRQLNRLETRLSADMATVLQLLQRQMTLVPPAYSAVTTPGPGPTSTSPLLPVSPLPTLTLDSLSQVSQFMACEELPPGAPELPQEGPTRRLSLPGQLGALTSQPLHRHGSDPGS
For `COc1ccc2ncn(-c3ccccc3)c2c1`, the “hERG current change (%, negative = inhibition) at 10uM” value was -7.39%.
Turning to `Cc1ccn2c(=O)nc(SCC(=O)c3ccc(Cl)cc3)nc2c1`, the “hERG current change (%, negative = inhibition) at 10uM” value is -31.2%.
In the case of `CCc1ccc(C(=O)COC(=O)CNC(=O)c2ccc(Br)o2)cc1`, the “hERG current change (%, negative = inhibition) at 10uM” value is -64%.
In the case of `Cc1ccn2cc(-c3cccc(NC(=O)C(C)C)c3)nc2c1`, the “hERG current change (%, negative = inhibition) at 10uM” value is 3.3%.
As to `O=C(/C=C/c1ccccc1)NC(=S)N1C[C@H]2C[C@H](C1)c1cccc(=O)n1C2`, the “hERG current change (%, negative = inhibition) at 10uM” value is -15%.
In the case of `Cn1c(=O)c2c(n(C)c1=O)=NC1(CCCCC1)ON=2` it was -15.4%; in that of `C=CCNCCCOc1ccc(Cl)cc1C(C)(C)C.O=C(O)C(=O)O`, -60.8%.
Consider `CCCOC(=O)c1ccc(NC(=O)COC)cc1`, for which the “hERG current change (%, negative = inhibition) at 10uM” value is listed as 1.07%.
Regarding `CCN(CCn1cccn1)Cc1ccccc1OCC(O)CN1CCc2ccccc2C1` (stereo not shown), the “hERG current change (%, negative = inhibition) at 10uM” value is recorded as -51.5%.
Take `COc1ccc(N2CCN(C(=O)COC(=O)Cc3cccc(OC)c3)CC2)cc1`: the “hERG current change (%, negative = inhibition) at 10uM” value was -20%.
In the case of `COC(=O)C1=C(c2ccc(F)cc2OCc2ccccc2)C[C@@H]2CC[C@H]1N2C(=O)NCc1cccc(OC)c1`, the “hERG current change (%, negative = inhibition) at 10uM” value is 2.72%.
For `Cc1cccc(C)c1-n1c(SCC(=O)N2CC(=O)Nc3ccccc32)nc2ccccc2c1=O`, the “hERG current change (%, negative = inhibition) at 10uM” value is given as -0.373%.
On to `COc1ccc(C(=O)C2CCCN(Cc3ccc4nonc4c3)C2)cc1F` (stereo not shown), for which the “hERG current change (%, negative = inhibition) at 10uM” value is -41.1%.
In the case of `O=C(Nc1ncc2c(n1)CC(c1ccccc1)CC2=O)c1ccco1` (stereo not shown) it was -21.9%.
In the case of `CCNS(=O)(=O)c1ccc(CCC(=O)NCc2cccnc2)cc1` it was 16.8%; in that of `O=C(CC1C(=O)NCCN1Cc1ccc(Cl)c(F)c1)NCCc1cccnc1` (stereo not shown), -12.7%; in that of `O=c1c2ccccc2[nH]c(=S)n1CCCN1CCN(C2CCCCC2)CC1`, -53.9%.
As to `CCCCN(C)CCCNC(=O)c1cc(-c2cccs2)nc2ccccc12`, the “hERG current change (%, negative = inhibition) at 10uM” value is -85.6%.
For `COc1ccc(C(O)P(=O)(OC2CCCCC2)c2ccc(N(C)C)cc2)cc1OC` (stereo not shown), the “hERG current change (%, negative = inhibition) at 10uM” value stood at -7.44%.
As for `O=C(CSc1nnc(COc2ccccc2)n1-c1ccccc1)c1ccccc1`, the “hERG current change (%, negative = inhibition) at 10uM” value came out at 11.2%.
On to `Cc1ccc(CCNC(=O)c2nc(CS(=O)(=O)c3ccc(Cl)cc3)no2)cc1`, for which the “hERG current change (%, negative = inhibition) at 10uM” value is 31.6%.
As to `Cc1ccc2nc3c(cc(C(=O)NCCCn4ccnc4)n3C)c(=O)n2c1`, the “hERG current change (%, negative = inhibition) at 10uM” value turned out to be -34.1%.
In the case of `Cc1nc2sc(C(c3cccc(F)c3)N3CCCCC3)c(O)n2n1` (stereo not shown) it was 4.79%; in that of `COc1ccccc1C(=O)Nc1ccc2c(c1)nc(CN1CCCCC1)n2C`, -21.8%.
In the case of `CN(C)CC(O)COc1ccc(-c2ccc(C#N)cc2)cc1` (stereo not shown) it was -57.5%.
Take `Cc1ccc(/C=N/NC(=O)c2nnn(-c3nonc3N)c2C(C)C)o1`: the “hERG current change (%, negative = inhibition) at 10uM” value was -4.22%.
Take `O=C(CN1C(=O)CSC1=O)c1ccccc1`: the “hERG current change (%, negative = inhibition) at 10uM” value is on record as 1.83%.
As for `COc1ccc(C(=O)Nc2ccc(N3CCN(C)CC3)cc2)cc1[N+](=O)[O-]`, the “hERG current change (%, negative = inhibition) at 10uM” value is reported as -38.5%.
As for `CC#CC(=O)N1CCC(C(=O)Nc2ccc(Oc3ccccc3)nc2)CC1`, the “hERG current change (%, negative = inhibition) at 10uM” value is on record as 1.55%.
For the compound `CCOc1ccc(-n2c(-c3ccccc3)c[nH]c2=S)cc1`, the “hERG current change (%, negative = inhibition) at 10uM” value is 20.6%.
In the case of `CCOc1ccc(C(=O)NCC(=O)OCc2cc([N+](=O)[O-])cc3c2OCOC3)cc1OCC` it was -12%.
For `COc1cc(OC)c2c(C)cc(=O)oc2c1`, the “hERG current change (%, negative = inhibition) at 10uM” value is given as 15.4%.
On to `COc1cccc(CN2CCN(Cc3ccc4cccc(F)c4n3)CC2CCO)c1` (stereo not shown), for which the “hERG current change (%, negative = inhibition) at 10uM” value is -39.9%.
Take `CCc1cc2c(=O)n(CCCOC)c(SCC(=O)Nc3oc(C)c4c(C)n[nH]c(=O)c34)nc2s1`: the “hERG current change (%, negative = inhibition) at 10uM” value is recorded as -1.43%.
For `COc1cccc(CNC(=O)CSc2nc3c(oc4ccccc43)c(=O)n2CC2CCCO2)c1` (stereo not shown), the “hERG current change (%, negative = inhibition) at 10uM” value is on record as -36.4%.
In the case of `COc1ccc(-n2cc(-c3ccccc3)c3c(NCCCN4CCOCC4)ncnc32)cc1` it was -65%; in that of `CCOc1ccc(S(=O)(=O)N2CCOCC2)cc1NS(=O)(=O)c1ccc(OC)c([N+](=O)[O-])c1`, -41.7%; in that of `CCCn1c2ccccc2c2cnn(CC(=O)NC3CCC(C)CC3)c(=O)c21` (stereo not shown), 9.11%.
As for `N/C(=N\OC(=O)/C=C/c1ccc(Br)cc1)c1ccccn1`, the “hERG current change (%, negative = inhibition) at 10uM” value is reported as -6.37%.
As to `Cc1cccc(NC(=O)CSCC(=O)Nc2cc(Cl)ccc2N2CCN(C)CC2)c1`, the “hERG current change (%, negative = inhibition) at 10uM” value is listed as -72.8%.
Turning to `CCn1cc(C(=O)NCC(OC)OC)c(=O)c2cc(S(=O)(=O)N3CCCC3)ccc21`, the “hERG current change (%, negative = inhibition) at 10uM” value was 10.3%.
With `Cn1c(=O)cc(SCC(=O)NCCC2=CCCCC2)c2cc(Cl)ccc21`, the “hERG current change (%, negative = inhibition) at 10uM” value is recorded as 5.01%.
`COc1ccc(CN(C)CC2CCCN(CCc3ccc(F)cc3)C2)c(OC)c1OC` (stereo not shown): the “hERG current change (%, negative = inhibition) at 10uM” value is -74.8%.
`CN1CCc2c(n(CC(O)CNCc3ccccc3)c3ccccc23)C1=O.Cl` (stereo not shown): the “hERG current change (%, negative = inhibition) at 10uM” value was -52.8%.
On to `Cc1cc(C(F)F)n2nc(C(=O)Nc3sc4c(c3C#N)CCC4)nc2n1`, for which the “hERG current change (%, negative = inhibition) at 10uM” value is 18.3%.
As for `CC1CC(C)CN(CCOc2ccc(Cl)cc2Cl)C1.O=C(O)C(=O)O` (stereo not shown), the “hERG current change (%, negative = inhibition) at 10uM” value is listed as -67.3%.
